Measurements as given in PubChem BioAssay AID1903 (Southern Research Specialized Biocontainment Screening …, 2009).
In all, about 310,000 compounds went through this assay and about 1,200 (0.39%) were called active. The rule behind the calls is not given here. Only a sample is shown. Entries with a potency or affinity are not part of this list.

molecular target: Large T antigen (Simian virus 40) (UniProt P03070); experiment: TAg ATPase/helicase activity blockers – biochemical (AID 1903); settings: SV40 large T antigen ATPase/helicase inhibition assay; at 20 µM; hits give high values
Sequence (P03070 whole entry, looked up): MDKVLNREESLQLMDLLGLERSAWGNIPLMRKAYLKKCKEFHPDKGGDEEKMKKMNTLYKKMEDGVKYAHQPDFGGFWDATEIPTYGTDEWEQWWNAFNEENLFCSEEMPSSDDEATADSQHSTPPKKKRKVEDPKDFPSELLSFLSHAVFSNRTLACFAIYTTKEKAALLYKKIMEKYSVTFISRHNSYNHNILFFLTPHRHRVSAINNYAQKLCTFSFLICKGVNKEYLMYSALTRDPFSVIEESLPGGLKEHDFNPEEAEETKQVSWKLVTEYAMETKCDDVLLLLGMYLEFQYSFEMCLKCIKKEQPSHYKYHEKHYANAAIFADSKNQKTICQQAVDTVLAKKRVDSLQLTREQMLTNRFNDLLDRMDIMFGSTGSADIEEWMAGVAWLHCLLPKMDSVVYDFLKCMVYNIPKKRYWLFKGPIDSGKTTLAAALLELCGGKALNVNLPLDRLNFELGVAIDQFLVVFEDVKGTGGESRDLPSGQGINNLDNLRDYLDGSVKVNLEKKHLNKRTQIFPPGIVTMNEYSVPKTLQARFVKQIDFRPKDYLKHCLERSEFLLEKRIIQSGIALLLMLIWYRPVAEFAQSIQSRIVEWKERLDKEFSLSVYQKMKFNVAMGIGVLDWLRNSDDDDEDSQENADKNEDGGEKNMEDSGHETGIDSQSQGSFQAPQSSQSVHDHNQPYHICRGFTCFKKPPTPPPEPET

inhibition, inactive:
CSc1nnc2n(-c3ccc(C)cc3)c(=O)c3c4c(sc3n12)COC(C(C)C)C4 (centres undefined) 10.7%
Cc1nnc2n(Cc3ccccc3)c(=O)c3c4c(sc3n12)COC(C(C)C)C4 (centres undefined) 7.22%
CN1CCc2c(sc3c2c(=O)n(-c2ccccc2)c2n[nH]c(=S)n32)C1 25.6%
Cc1nnc2n(-c3ccccc3)c(=O)c3c4c(sc3n12)COC(C(C)C)C4 (centres undefined) 5.27%
O=C(O)c1nn2c(c1Br)NC(c1ccccc1)CC2C(F)(F)F (centres undefined) 3.96%
COc1ccc(C(=O)NNC(=O)C2CCCN(C3CC(=O)N(c4ccccc4)C3=O)C2)cc1 (centres undefined) 9.48%
C/C(=N/NC(=O)NC12CC3CC(CC(C3)C1)C2)c1ccccc1 6.61%
Cn1c(=O)c2c(ncn2CC(O)CNc2ccc(F)cc2)n(C)c1=O (centres undefined) 5.3%
Cc1ccc(NCC(O)Cn2cnc3c2c(=O)n(C)c(=O)n3C)cc1 (centres undefined) 16.6%
CCOC(=O)C1CCN(C(=S)Nc2ccccc2)CC1 11.3%
Cc1c(C(=O)OCC(C)C)[nH]c2c1C(=O)CC(c1cccs1)C2 (centres undefined) 22.8%
CCOC(=O)C1=C(C)NC(c2cccs2)C(=O)N1 (centres undefined) 6.75%
COc1ccccc1N/N=C/c1ccc2c(c1)OCO2 5.16%
CCN(CC)C(=O)Nc1ccccc1C 3.88%
COc1ccc(-c2cn[nH]c2-c2ccc(O)cc2O)cc1 25.6%
COc1ccccc1-c1cn[nH]c1-c1ccc(O)cc1O 36.1%
CC/C(=N/O)C(=O)c1ccc(Br)cc1 8.42%
Cc1ccccc1NC(=O)COC(=O)/C=C/c1cccc(C(F)(F)F)c1 3.86%
O=[N+]([O-])c1cc(S(=O)(=O)NC2=NCCCCC2)ccc1Cl 6.57%
O=Nc1ccc(NOC(=O)c2ccccc2)cc1 19.7%
O=C(N=Nc1ccc(NOC(=O)c2ccccc2Br)cc1)c1ccccc1O 11.6%
CCc1ccccc1N1CC(C(=O)O)CC1=O (centres undefined) -0.59%
O=C(O)C1CCN(C(=O)c2cccc3ccccc23)CC1 4.64%
Cc1cc(N2CCOCC2)nc2ccc(NC(=S)NC(C)C)cc12 4.55%
COc1ccc(NC(=O)/C=C/c2cc(OC)c(OC)c(OC)c2)cn1 7.41%
CS(=O)(=O)N(CC(=O)NC1CC1)C1CCCCC1 7.67%
Cc1csc(-c2cnn(-c3ccccc3)c2NC(=O)c2cccc(C(F)(F)F)c2)n1 0.685%
Cc1ccc(C)n1-c1cc(S(=O)(=O)N2CCOCC2)ccc1N1CCCC1 1.24%
N#Cc1cc(S(=O)(=O)N2CCOCC2)ccc1N1CCOCC1 7.94%
O=S(=O)(c1ccc(N2CCOCC2)c(Cl)c1)N1CCOCC1 7.49%
O=[N+]([O-])c1cc(S(=O)(=O)N2CCOCC2)ccc1N1CCCC1 -2.39%
CCSC1=C(C#N)C(c2cccc(Br)c2)CC(=O)N1 (centres undefined) 1.17%
CCOC(=O)c1[nH]c2ccc(OC)cc2c1N=CN(C)C 16.9%
CCn1nnnc1SCC(=O)Nc1cccc(NC(C)=O)c1 0.63%
Cc1ccc2nccc(C(=O)N3CCCC(Nc4ccc(F)cc4)C3)c2c1 (centres undefined) 14%
Cc1ccc(-c2noc(C3CCCN(C(=O)c4ccccc4Br)C3)n2)o1 (centres undefined) 15.6%
O=C(Nc1ccccc1)C1CC(=O)N(Cc2ccccc2)C1 (centres undefined) 27.5%
CC(=O)Nc1ccc(NC(=O)C2CC(=O)N(Cc3ccccc3)C2)cc1 (centres undefined) 27.7%
COc1ccc2nc(N3C(=O)CC(Cc4cc(C)cc(C)c4)C3=O)sc2c1 (centres undefined) -1.29%
COc1ccc(OCc2cc(C(=O)NC3CCOCC3)no2)c2ccccc12 12%
COC(=O)C1=C(C)N(Cc2ccco2)C(=O)C1 23.9%
O=C1CC(=O)N(Cc2cccs2)C(=O)N1 22.2%
O=C1c2ccccc2C(=O)N1Cc1ccco1 4.84%
O=C1C2C(C(=O)N1Cc1ccco1)C1C=CC2C12CC2 (centres undefined) -1.46%
COc1ccc(S(=O)(=O)N2CCCC(C(=O)N3CCOCC3)C2)cc1OC (centres undefined) 7.49%
CN(C)c1ccc(C(=O)N2CCN(c3cc(C(F)(F)F)nc4ccccc34)CC2)cc1 16.5%
Cc1ccc(Cc2c(C)nc3nc(SCC(=O)NCCCN4CCCC4)nn3c2C)cc1 9.31%
O=C1C(=O)N(Cc2cccnc2)C(c2ccc(Br)cc2)/C1=C(\O)c1ccc2c(c1)OCCO2 (centres undefined) 8.89%
O=C1/C(=C/c2cccs2)NC(=S)N1C1CC1 9.13%
CN(C)c1ncc(/C=C2/C(=O)NC(=S)N(C3CCCCC3)C2=O)cn1 10.9%
CN(C)c1ccc(/C=C/c2cc[n+](C)cc2)cc1 7.41%
CN(C)c1ccc(/C=C/c2ccncc2)cc1 25.2%
Cn1c(CCc2nc3ccccc3[nH]2)n[nH]c1=S 9.76%
CC(=O)NC1(c2ccccc2)CCN(C(=O)N2CCOCC2)CC1 4.59%
Cc1c(NS(=O)(=O)c2ccccc2F)c(=O)n(-c2ccccc2)n1C 3.58%
O=C(Nc1ccc2c(c1)CCC2)c1cccc(OC(F)F)c1 15.1%
CC(=O)Nc1ccc(NC(=O)CS(=O)(=O)c2cn(CC(=O)N3CCC(C)CC3)c3ccccc23)cc1 21.1%
O=Cc1coc2ccc3ccccc3c2c1=O 12.7%
NC(=S)N/N=C/c1coc2c(ccc3ccccc32)c1=O 10.7%
CC(C)Cn1c(=O)c2c(nc3n2CC(C)CN3Cc2ccccc2)n(C)c1=O (centres undefined) 9.7%
Cc1cc(C)n(-c2nc3ccccc3c(=O)n2OCC(=O)Nc2c(C)cccc2C)n1 1.06%
O=C1c2cccnc2C(=O)N1Cc1ccc(S(=O)(=O)N2CCN(c3ccccc3)CC2)cc1 -3.05%
CCc1ccccc1NC(=O)C1CCCN(c2ncnc3onc(-c4ccc(F)cc4)c23)C1 (centres undefined) 4.3%
COc1ccc(NC2CCCN(C(=O)CCc3ccncc3)C2)cc1OC (centres undefined) 35.9%
COc1ccc(NC2CCCN(Cc3cccc4cnccc34)C2)cc1 (centres undefined) 30.9%
COc1cc(/C=C2\SC(c3ccccc3)=NC2=O)cc(Cl)c1O 33.2%
COc1ccc(Br)cc1/C=C/C(=O)NC(=S)Nc1ccc(Cl)c(C(=O)O)c1 25.5%
CC(=O)Nc1ccc2oc(-c3cc(F)c(F)cc3Cl)nc2c1 0.785%
Cc1ccc2c(c1)NC(=O)C(CC(=O)O)O2 (centres undefined) 3.98%
CCOC(=O)/C=C1\Nc2ccccc2OC1=O 28.2%
CCCN(CCC)S(=O)(=O)c1ccc(NC(=O)C2CCCO2)cc1 (centres undefined) 3.88%
N/C(COc1ccc(C(=O)O)cc1)=N\O 0.11%
COc1ccc(CCNc2c3ccccc3nc3ccccc23)cc1OC 11.5%
OCCNc1c2ccccc2nc2ccccc12 12.6%
CCN(CC)CCN1C(=O)C(O)=C(C(=O)c2cc3ccccc3o2)C1c1cccnc1 (centres undefined) 2.07%
CCN(CC)CCN1C(=O)C(O)=C(C(=O)c2sc(C)nc2C)C1c1cccnc1 (centres undefined) 2.43%
O=C(O)CC(NS(=O)(=O)c1cccc2nsnc12)c1ccc(F)cc1 (centres undefined) 0.56%
O=c1[nH]n(-c2ccccc2)c(=O)c2ccccc12 3.85%
O=c1c2ccccc2c2ccccc2c(=O)n1-c1ccccc1 4.04%
COc1cccc(C(=O)Nc2cc(OC)ccc2NC(=O)c2ccco2)c1 17.6%
Nc1ccc2c(c1)C(=O)C(=O)c1ccccc1-2 15.6%
NCCN=C1NS(=O)(=O)c2ccccc21 7.44%
CC(=O)Nc1ccc(S(=O)(=O)Nc2nc3ccccc3nc2Nc2ccc(S(N)(=O)=O)cc2)cc1 6.12%
COc1ccc(Nc2nc3ccccc3nc2NS(=O)(=O)c2ccc(NC(C)=O)cc2)cc1 12.8%
CC(=O)Nc1ccc(S(=O)(=O)Nc2nc3ccccc3nc2Nc2ccccc2)cc1 1.54%
CC(=O)Nc1ccc(Nc2nc3ccccc3nc2NS(=O)(=O)c2ccccc2)cc1 23.5%
Cn1c(=O)c(C(=O)c2ccc(S(C)(=O)=O)c(Cl)c2Cl)c(O)c2ccccc21 17%
Cn1cc(C(=O)NCCO)c(=O)c2ccccc21 -1.83%
O=C(CSc1nnc(-c2ccccc2)n1CC1CCCO1)N1CCCC1 (centres undefined) 12.8%
Cc1nnc2ccc(-c3cccc(NS(=O)(=O)c4ccccc4Cl)c3)nn12 10.3%
CSc1ccccc1N=Cc1nc(-c2ccccc2)oc1O 8.02%
Cc1cccc(NCC(=O)c2c(N)n(C)c(=O)n(C)c2=O)c1C 4.72%
COC(=O)CN1C(c2cccc(Cl)c2)=Nc2ccc(Cl)cc2C1c1ccccc1 (centres undefined) 7.04%
COc1cc(/C=N/n2c(-c3cc(C)[nH]n3)n[nH]c2=S)cc(OC)c1O 24.5%
COc1cc(/C=N/n2c(C3CCCCC3)n[nH]c2=S)cc(OC)c1O 10.8%
COc1cccc(/C=N/n2c(-c3cc(C)[nH]n3)n[nH]c2=S)c1OC 26.8%
COc1cc(/C=N/n2c(C3CCCCC3)n[nH]c2=S)ccc1O 21%
COc1cccc(/C=N/n2c(SC)nnc2-c2ccccc2)c1O 26.3%
COc1ccc(/C=N/n2c(-c3n[nH]c4c3CCC4)n[nH]c2=S)cc1OC 23.9%
